Source: PubChem BioAssay (NCI)
The panel holds about 83,000 compounds, 20% with a hit somewhere; the sample as a whole holds those more often.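 Plates (96-well) were seeded with cells, treated with compound at one concentration, and incubated for 48 hours before percent growth was determined.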 Calls of active or inactive are those of the source. How the source made its calls: active means growth percent below 10; inactive means the rest.

The molecules below were run on PC-3 prostate (assay: NCI-60 one-dose screen, 48 h (100 = growth as untreated, 0 = no growth, -100 = all killed)). Settings: 10 µM unless noted.
`Cc1nn(-c2ccccc2)c2nc(C)n(-c3ccc(Br)cc3)c(=O)c12` was tested, and the growth was 26.4% (inactive). With `CCOC(=O)C(CC)n1c(=O)c2cc(OC)c(OC)cc2c2cnc3[nH]ccc3c21` (stereo not given) the growth was 57.1% (inactive). For `CC(C)c1c(C(=O)Nc2ccccc2)c(-c2ccccc2)c(-c2ccc(F)cc2)n1CC[C@@H]1CC=CC(=O)O1`, the growth was -39.2% (active). `CC(=O)N1CC(Nc2ccc(OC(F)(F)F)cc2)=CC1=O` was tested, and the growth was 30.6% (inactive). In the case of `Oc1ccccc1/C=N/Nc1ccc2ccccc2n1`, the growth is reported as 57.3% (inactive). For `O=[N+]([O-])c1cccc(C2CC(c3ccccc3)=Nc3ccccc3S2)c1` (stereo not given), the growth was 77.4% (inactive). With `CCCCCC(=O)N(CCCC)CCCC` the growth was 99.8% (inactive). For `CCCCCCCCCCCCCCCCNCCC[C@@H](C)[C@H]1CC[C@H]2[C@@H]3[C@H](OCCCN)C[C@@H]4C[C@H](OCCCN)CC[C@]4(C)[C@H]3C[C@H](OCCCN)[C@]12C`, the growth was -14.4% (active). With `COc1ccc(-c2cc(NC(=O)Nc3ccc(O)cc3)no2)cc1` the growth was 57.6% (inactive). In the case of `O=C(O)C(O)C(O)C(=O)O.[NH-]C1CCCCC1[NH-].[Pt+2]` (stereo not given), the growth is reported as 106% (inactive). For `CCCNc1nc(SC)nc(-c2cccc(N)c2)c1C#N`, the growth was 93.6% (inactive). With `CC(=O)OCC(=O)C1CCC=CC1OC(C)=O` (stereo not given) the growth was 105% (inactive). `Nc1ccc(Nc2nccc(-c3ccc4ccccc4c3)n2)cc1` was tested, and the growth was 58.7% (inactive). In the case of `O=S(=O)(Nc1ccc(Cl)cc1Cl)c1ccc(-c2cnc(C3CC3)o2)cc1`, the growth is reported as 28.1% (inactive). For `O=C1/C(=C/c2ccc(Cl)cc2Cl)CN(S(=O)(=O)c2ccccc2)C/C1=C\c1ccc(Cl)cc1Cl`, the growth was 6.14% (active).
